# Source: ChEMBL document CHEMBL3433997, “St. Jude Leishmania screening dataset” (2016)
# Biological target: Glucose transporter (Leishmania mexicana) (UniProt O61059)
# Test: ST_JUDE_LEISH: Cytotoxicity at 2uM final concentration against transgenic Leishmania Mexicana promastigotes LmGT2 that are glucose transport deficient and complemented with the L. Mexicana glucose transporter 2. Activity is measured by DNA content using SYBR green in vitro
# Assay type: functional
row,Compound,inhibition [%]
1,CN1CCN(CCCNCc2ccc(Nc3nccc(Nc4ccc(Oc5ccccc5)cc4)n3)cc2)CC1,1.48
2,O=C(/C=C/c1ccc(Cl)c(Cl)c1)NCCCCCN1CCC(NC(=O)Nc2cccc(Cl)c2Cl)CC1,6
3,COc1ccc2c(c1C1CCN(CCCCNC(=O)c3ccc(-c4ccc(Cl)cn4)cc3)CC1)CCCC2,3.95
4,CN1CCN(c2ccc(Cl)cc2NC(=O)C2COc3ccccc3O2)CC1 (stereo not given),-1.34
5,Cc1ccc(Nc2nccc(Nc3ccc4c(C)n[nH]c4c3)n2)cc1F,1.7
6,CN(C)CCOc1ccc2nc(-c3cccc(OCc4ccccc4)c3)[nH]c2c1C#N,1.74
7,CO/C(=C\C=C\c1cc2cc(Cl)c(Cl)cc2[nH]1)C(=O)NC1CC2CCCC(C1)N2C (stereo not given),5.12
8,Cc1cc(N2CCN(CC3CCCCC3)CC2)nc(Nc2ccc(Br)cc2)n1,0.54
9,Cc1cc(=O)[nH]c2cc(Nc3ccnc(Nc4cccc(C(N)=O)c4)n3)ccc12,3.24
10,CC(C)CCNC(=O)C1Cc2c([nH]c3cc(Br)ccc23)C2(CCN(CCc3ccccc3)CC2)N1 (stereo not given),-3.76
11,O=C(NCCCN1CCC(N2CCCCC2)CC1)c1ccc(N2CCOc3ccccc32)s1,3.19
12,COCCNCc1cccc(-c2ccccc2CN(C(=O)c2ccc3c(c2)OCO3)c2ccc(OC)cc2)c1,3.25
13,N=C(N)NC(=O)Nc1cc(F)c(Cl)c(Cl)c1,6.35
14,Cc1cc2ccc(/C=C/C(=O)NC3CCC(CCN4CCc5ccc(C#N)cc5CC4)CC3)cc2[nH]1 (stereo not given),2.92
15,O=C(Nc1ccc(OC2CCN(Cc3ccccc3)CC2)c(Cl)c1)c1ccsc1,2.24
16,COc1cc2nc(NCCc3ccccc3)nc(N(C)Cc3ccccc3)c2cc1OC,2.95
17,CC(C)(C)c1cc(C(=O)N2CCN(c3ncccc3C(F)(F)F)CC2)n(Cc2ccccc2)n1,4.37
18,COC(=O)c1ccc(OCC(O)CO)cc1O (stereo not given),-0.04
19,Cc1cc(=NN=CC=Cc2ccccc2)c2ccccc2[nH]1,0.81
20,Cc1cccc2nc(-c3ccc(-c4cccc(CN5CCN(c6ccncc6)CC5)c4)cc3)[nH]c12,8.81

row,Compound,inhibition [%]
1,FC(F)(F)c1cccc(Nc2nc(-n3ccnc3)nc(-n3ccnc3)n2)c1,1.05
2,CS(=O)(=O)c1ccc2nc(NC(=O)c3csnn3)sc2c1,4.47
3,COc1ccc(CNCc2ccc(-c3ccc(-c4nc5cc(F)ccc5[nH]4)cc3)cc2)cc1,1.74
4,COc1ccc2nccc([C@@H](O)CN3CCC(NCc4nc5ccccc5[nH]4)CC3)c2c1,-0.97
5,Nc1nc(O)c2cc(CN(C=O)c3ccc(C(=O)N[C@@H](CCC(=O)O)C(=O)O)cc3)ccc2n1,2.98
6,COc1cc2nc(C)nc(Nc3ccc(Oc4ccccc4)cc3)c2cc1OC,-1.95
7,CCCCCn1c(Sc2ccc(C#N)c([N+](=O)[O-])c2)nnc1-c1cc(OC)cc(OC)c1,9.25
8,CC(=O)Nc1cccc(/C=C/C(=O)N2CCC(N3CCCCC3)CC2)c1,5.39
9,COc1cccc2c(C)cc(NCc3ccc(Cl)cc3)nc12,3.54
10,CC(C)[C@H](NCC(=O)c1ccccc1)C(=O)O,-0.17
11,CN(C)c1ccc(-c2cscc2C(=O)NC2CCCN(Cc3cccnc3)C2)cc1 (stereo not given),-0.28
12,Cc1ccccc1C1CCN(C2CCC(NC(=O)c3cc4cc(Cl)ccc4o3)CC2)CC1 (stereo not given),3.04
13,c1ccc(Oc2cccc(Nc3ccnc4ccccc34)c2)cc1,3.97
14,CCOC(=O)C(CO)NC(=O)c1ccc([N+](=O)[O-])o1 (stereo not given),5.24
15,COCCn1c(C)cc(C(=O)CN2C(=O)NC(C)(c3ccc(C(C)(C)C)cc3)C2=O)c1C (stereo not given),1.71
16,Cc1ccc(C(=O)c2oc3ccc4c(C)cc(=O)oc4c3c2C)cc1,0.22
17,Cc1cccn2c(=O)c3cc(C(=O)NC(C)c4ccccc4)c(=N)n(CCc4ccccc4)c3nc12 (stereo not given),11.9
18,O=c1cc(NCCCNCc2cc3c(Cl)cccc3s2)[nH]c2ccccc12,-2.02
19,COC(=O)c1cccc(CNCc2ccc(-c3ccc(-c4nc5ccccc5[nH]4)s3)cc2)c1,9.28
20,COc1ccc(-c2cccc(NC(=O)c3cccc(Cl)c3)c2)cc1CN1CCC(O)CC1,5.34
